The campaign covered roughly 2,400 compounds. About 580 (24%) were called active.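 The calls were made as follows: active = activity change at or above the mean plus 3 SD of buffer wells without dofetilide, per plate; inactive = the rest.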 Not all results are given here.
biological target: Potassium voltage-gated channel subfamily KQT member 2 (Rattus norvegicus) (UniProt O88943); test: rat KCNQ2 channel activation by compounds alone, confirmation, counter-screen for hERG block protector project, cell-based, CHO, FluxOR thallium flux (AID 1942); settings: CHO-KCNQ2 cells, FluxOR thallium flux fluorescence; at 10 µM; hits give high values;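 also: normalized value minus buffer-control mean plus three SD of buffer wells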
Sequence (O88943 whole entry, looked up): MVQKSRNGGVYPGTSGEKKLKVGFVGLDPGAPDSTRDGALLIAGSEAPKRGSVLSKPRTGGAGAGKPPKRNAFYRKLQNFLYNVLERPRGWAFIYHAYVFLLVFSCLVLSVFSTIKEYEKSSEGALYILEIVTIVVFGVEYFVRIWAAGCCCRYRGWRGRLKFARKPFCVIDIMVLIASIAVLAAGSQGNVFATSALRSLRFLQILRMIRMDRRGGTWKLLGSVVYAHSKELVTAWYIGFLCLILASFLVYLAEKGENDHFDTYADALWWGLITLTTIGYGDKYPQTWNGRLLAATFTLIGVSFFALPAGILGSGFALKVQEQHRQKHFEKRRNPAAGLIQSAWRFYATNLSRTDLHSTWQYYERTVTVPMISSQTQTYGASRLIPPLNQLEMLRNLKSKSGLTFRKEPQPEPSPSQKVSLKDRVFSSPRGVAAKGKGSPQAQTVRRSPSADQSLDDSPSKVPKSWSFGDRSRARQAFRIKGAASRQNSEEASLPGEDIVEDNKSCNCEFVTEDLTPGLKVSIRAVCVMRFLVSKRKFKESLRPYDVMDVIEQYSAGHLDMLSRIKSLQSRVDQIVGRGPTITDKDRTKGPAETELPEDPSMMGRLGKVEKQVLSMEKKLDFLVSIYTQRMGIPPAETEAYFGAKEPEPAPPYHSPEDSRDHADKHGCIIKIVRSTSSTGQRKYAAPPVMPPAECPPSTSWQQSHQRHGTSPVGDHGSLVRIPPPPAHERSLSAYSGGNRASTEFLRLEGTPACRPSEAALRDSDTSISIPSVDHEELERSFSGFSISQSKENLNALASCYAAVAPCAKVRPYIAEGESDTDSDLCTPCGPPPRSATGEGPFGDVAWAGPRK

Row | Compound | activity change, less the hit threshold
1 | COc1cc(/C=N/n2cnc3scc(-c4cccs4)c3c2=O)cc(OC)c1OC | -21% (inactive)
2 | Cc1ccc(O)c(C(=O)CC(=O)c2ccc(Cl)cc2)c1 | -16.6% (inactive)
3 | O=C(N/N=C/c1ccc(OC(F)F)cc1)C1=COCCO1 | -10.9% (inactive)
4 | CC1CCC(N2CCN(C(=O)c3ccccc3F)CC2)CC1 (configuration not stated) | -9.6% (inactive)
5 | CCCOc1ccc(C(=O)NNC(=S)NC(=O)c2cccs2)cc1 | -34.1% (inactive)
6 | CC(C)(C)c1cc(C(=O)NNC(=O)c2ccc(Cl)cc2)no1 | 24% (active)
7 | C=CCNC(=O)c1ccccc1NC(=O)COc1ccc(OC)cc1 | -11.7% (inactive)
8 | Cc1ccc(/C(O)=C/C(=O)C(=O)NC23CC4CC(CC(C4)C2)C3)cc1 | 1.2% (active)
9 | O=C(N/C(=C/c1ccc2c(c1)OCO2)C(=O)N1CCOCC1)c1cccs1 | -18.2% (inactive)
10 | O=C1C=C(Nc2cccc3cccnc23)c2ccccc2C1=O | -8.1% (inactive)
11 | O=C(CN1C(=O)NC(Cc2ccccc2)C1=O)Nc1ccccc1OC(F)F (configuration not stated) | -20.5% (inactive)
12 | Cc1ccc(Cn2c(=S)[nH]c3ccccc3c2=O)cc1 | -6.4% (inactive)
13 | O=S(=O)(c1ccc(F)c(F)c1)N1CCN(c2ncccn2)CC1 | -26% (inactive)
14 | Cc1ccc(Oc2ccc(OCC(=O)NC(CC(C)C)C(=O)O)cc2)cc1 (configuration not stated) | -14.9% (inactive)
15 | CC1CCc2c(sc3[nH]c(=S)n(C)c(=O)c23)C1 (configuration not stated) | 72.5% (active)
16 | COc1ccc2nc(/N=C/c3c(C)[nH]n(-c4ccc(C)cc4C)c3=O)sc2c1 | 23% (active)
17 | O=c1c2ccccc2nc(-c2ccccc2)n1O | -9.4% (inactive)
18 | COc1ccccc1C(=O)NNC(=O)C(=O)NC1CCCCC1 | 49.7% (active)
19 | COc1ccc(CCNC(=O)CC(NS(=O)(=O)c2ccc(NC(C)=O)cc2)C(C)C)cc1OC (configuration not stated) | -17.8% (inactive)
20 | COc1ccc(-n2ncc3c2CC(C)(C)CC3NC(=O)c2cn[nH]c2)cc1 (configuration not stated) | -22.9% (inactive)
21 | CCOC(=O)C1CCN(S(=O)(=O)c2cccc3nonc23)CC1 | -11.1% (inactive)
22 | CCn1c(SCC(N)=O)nc2sc3c(c2c1=O)CCCC3 | 31.2% (active)
23 | C/C(=N\NC(=O)c1cc2ccccc2cc1O)c1cc2ccccc2o1 | 82% (active)
24 | S=c1nn[nH]n1C12CC3CC(CC(C3)C1)C2 | 21.6% (active)
25 | N/C(=N\OS(=O)(=O)c1cccc([N+](=O)[O-])c1)c1ccncc1 | 1.3% (active)

Row | Compound | activity change, less the hit threshold
26 | CCc1nnc(NC(=O)COc2ccc([N+](=O)[O-])cc2)s1 | -12.5% (inactive)
27 | COC(=O)CSc1nc(N2CCCCC2)c2c(c1C#N)CCCC2 | -6.4% (inactive)
28 | COc1ccc(C(=O)NCC(=O)OCn2nnc3ccccc3c2=O)cc1OC | -17.7% (inactive)
29 | CN(C)c1ccc(NC(=O)CCCc2ccccc2)cc1 | 0.2% (active)
30 | O=C(C1CCN(S(=O)(=O)c2cc(Cl)ccc2Cl)CC1)N1CCOCC1 | -26% (inactive)
31 | O=C(CS(=O)(=O)Cc1ccccc1)Nc1ccc(Cl)cn1 | -21.6% (inactive)
32 | O=c1c2ccccc2nc(-c2cccc(Cl)c2)n1O | 28.8% (active)
33 | S=C(N/N=C/c1ccc(Cl)cc1)N1CCOCC1 | -26.9% (inactive)
34 | CN1CCN(c2nnc(-c3cccs3)c3ccccc23)CC1 | -26.6% (inactive)
35 | CCOC(=O)C(=CNc1cccc(C)n1)C(=O)OCC | -11.8% (inactive)
36 | Cc1ccc(C(=O)N2CCN(c3ccccc3)CC2)cc1S(=O)(=O)N1CCCC1 | 1.9% (active)
37 | Cc1ccc2cc(CCNC(=O)C(=O)c3c(C)[nH]c4ccccc34)c(=O)[nH]c2c1 | -20.7% (inactive)
38 | O=C(COc1ccc([N+](=O)[O-])cc1)Nc1cccnc1 | -27.2% (inactive)
39 | O=C(Nc1ccsc1C(=O)O)c1ccccc1Cl | -14.7% (inactive)
40 | CCCCCN(C(=O)CCC(=O)OC(C)C(=O)c1ccccc1)c1c(N)n(CCCC)c(=O)[nH]c1=O (configuration not stated) | -10.3% (inactive)
41 | CCCSC(=S)c1c(C)[nH]n(-c2ccccc2)c1=O | 49.7% (active)
42 | C=CCN(CC=C)C(=S)NC(=O)c1ccc(OC)cc1 | 10.1% (active)
43 | C=CCNC(=S)N/N=C(\C)c1ccc(OC)cc1 | -13.1% (inactive)
44 | O=C1OC(/C=C/c2ccccc2)=NC/1=C/c1ccco1 | -29% (inactive)
45 | O=C(O)COc1ccc(NC(=O)c2ccc3c(c2)C(=O)N(C2CCCCC2)C3=O)cc1 | -6.7% (inactive)
46 | O=C(O)C/C(=C\c1cc(Br)cs1)c1nc2ccccc2o1 | -8.4% (inactive)
47 | O=c1c2ccc(Cl)cc2[nH]c(=S)n1CCC1=CCCCC1 | 9.4% (active)
48 | CCNC(=S)N/N=C1\C(=O)c2cccc3cccc1c23 | -4% (inactive)
49 | N#Cc1ccc(-c2nc3cc(Cl)ccc3c(=O)n2O)cc1 | 1.6% (active)
50 | O=C(NC(=S)Nc1ccc(C(F)(F)F)cc1)c1csnn1 | 87% (active)

Row | Compound | activity change, less the hit threshold
51 | CCOC(=O)C(=CNc1ccc(N2CCOCC2)cc1)C(=O)OCC | 0.3% (active)
52 | COc1ccc(N2CCN(S(=O)(=O)c3ccc(Br)s3)CC2)cc1 | -14.9% (inactive)
53 | COC(=O)CNc1nc(Cl)nc(Nc2ccc(C)cc2)n1 | -22.2% (inactive)
54 | COc1ccc(OC(=O)Cc2cccc3ccccc23)cc1 | -8.5% (inactive)
55 | Cn1c(=O)cc(-c2ccccc2)c2ccccc21 | -20.4% (inactive)
56 | CCOC(=O)CC(=O)CSc1nc2c(C)c(C)ccc2cc1C | -15.8% (inactive)
57 | O=C(COc1ccc(Br)cc1Cl)NC(=S)N1CCc2ccccc21 | -14.2% (inactive)
58 | CC1=NN(c2nc(-c3ccccc3)cs2)C(=O)C1N=Nc1ccccc1 (configuration not stated) | -28% (inactive)
59 | Cn1c2ccccc2c(=O)c2c(=O)n(Cc3ccco3)c(-c3ccc(Cl)cc3Cl)nc21 | -29.7% (inactive)
60 | CNC(=O)c1[nH]cnc1C(=O)Nc1ccccn1 | -9.6% (inactive)
61 | O=[N+]([O-])c1cccc(/C=C/c2nc(C=Nc3ccccc3)c(O)o2)c1 | -18.2% (inactive)
62 | COc1cc(CCC(=O)NNC(=O)c2ccc(C)cc2)cc(OC)c1OC | -8.9% (inactive)
63 | S=c1[nH]nc(-c2n[nH]c3c2CCC3)n1/N=C/C=C/c1ccccc1 | -26.2% (inactive)
64 | Cc1ccc(C(C)NC(=O)c2ccc3c(c2)OCO3)cc1C (configuration not stated) | 27.1% (active)
65 | O=C(CSc1cccc[n+]1[O-])C12CC3CC(CC(C3)C1)C2 | -11.8% (inactive)
66 | O=C(OCc1ccc(F)cc1)c1cc(S(=O)(=O)N2CCCCC2)ccc1N1CCOCC1 | -12.7% (inactive)
67 | Cc1cc(=O)[nH]c(=S)n1-c1ccccc1 | -31% (inactive)
68 | CCN(CC)c1ccc(/C=c2\sc3nnc(-c4ccccc4Cl)n3c2=O)cc1 | -31.7% (inactive)
69 | CCCOc1ccc(C2NC(=S)NC(c3ccccc3)=C2C(=O)Nc2ccc(C)cc2)cc1OC (configuration not stated) | -6.2% (inactive)
70 | Cc1[nH]c(=S)c(C#N)c(C)c1Cc1ccc(Cl)cc1Cl | -7.1% (inactive)
71 | COc1ccc(CS(=O)(=O)CC2(O)CCN(C(=O)c3cccc(C(F)(F)F)c3)CC2)cc1 | -25.4% (inactive)
72 | O=C(O)/C=C/c1cn(-c2ccccc2)nc1-c1ccc(-c2ccc([N+](=O)[O-])cc2)o1 | -18% (inactive)
73 | CCc1ccc(NC(=O)C(=O)NNC(=O)c2cccs2)cc1 | 67.5% (active)
74 | Cc1csc(NC(=O)c2cn3ccccc3n2)n1 | -15.1% (inactive)
75 | Cc1ccc2c(Cl)cc(Cl)c(OCC(=O)NC3CCS(=O)(=O)C3)c2n1 (configuration not stated) | -23.4% (inactive)

Row | Compound | activity change, less the hit threshold
76 | Cc1c(C(=O)NC(=S)NCc2cccnc2)oc2ccccc12 | -18.2% (inactive)
77 | Cc1cc(NC(=O)CSc2nnc(Nc3ccccc3)s2)no1 | -25.4% (inactive)
78 | CCOc1ccc2nc(/N=C/c3nc(-c4ccccc4)oc3O)sc2c1 | -11.5% (inactive)
79 | O=C1c2ccccc2C(=O)N1Cc1cc(-c2ccccc2Cl)no1 | -14.4% (inactive)
80 | CCN1C(=O)/C(=C\c2ccc(-c3cccc(C(=O)OC)c3)o2)SC1=Nc1ccc(C(=O)O)cc1 | -22.8% (inactive)
81 | c1ccc(OCc2nn3c(Cn4cnc5ccccc54)nnc3s2)cc1 | -20.8% (inactive)
82 | CCOC(=O)c1cnn(-c2nc(SC)nc3sc4c(c23)CCCC4)c1N | -23.6% (inactive)
83 | CS(=O)(=O)N1CCC(C(=O)Nc2c(F)cccc2F)CC1 | -11.1% (inactive)
84 | COCCn1cnc2c1c(=O)n(CC#N)c(=O)n2Cc1ccccc1 | -22% (inactive)
85 | CN1CCN(c2ccc(NC(=O)c3ccc(Br)o3)cc2)CC1 | -6.3% (inactive)
86 | COc1cc(C(=O)NCCNc2nc3cc(C)ccc3cc2C#N)cc(OC)c1OC | -18.4% (inactive)
87 | Cc1ccc(C(C#N)c2ccc3c(C(F)(F)F)cc(C(F)(F)F)nc3n2)cc1 (configuration not stated) | -5.9% (inactive)
88 | COc1ccc(C(CC(=O)O)NC(=O)C(c2ccccc2)c2ccccc2)cc1 (configuration not stated) | -23.8% (inactive)
89 | CCN(CC)C(=S)NC(=O)c1ccc(OC)c(Br)c1 | -11% (inactive)
90 | Cc1ccc(C)c(NC(=S)NC(=O)c2cncc(Br)c2)c1 | -2.9% (inactive)
91 | Brc1ccc(-c2noc(CCc3ccccc3)n2)cc1 | -24.9% (inactive)
92 | Cc1ccc(NC(=O)CCc2nc3sc4c(c3c(=O)[nH]2)CCCC4)c(Br)c1 | -14.8% (inactive)
93 | COc1ccccc1NC(=S)NC(=O)c1ccc(-c2ccc(Cl)cc2)o1 | -6.4% (inactive)
94 | COC(=O)C1CN(C(=O)COc2ccc(C)c(C)c2)c2ccccc2O1 (configuration not stated) | -18.1% (inactive)
95 | Cc1ccc(NC(=O)c2cc(-c3ccc4c(c3)OCO4)on2)cc1 | -8.6% (inactive)
96 | CCOC(=O)CN1N=C(/C=C/c2ccc(OC)cc2)CCC1=O | -17.3% (inactive)
97 | O=C(COC(=O)C1C2CC3OC(=O)C1C3C2)Nc1ccc(Cl)cc1 (configuration not stated) | -17.9% (inactive)
